Only some compounds are listed: those with a hit (about 1.2% of all), similar ones and a draw of the others.
RGS7-Gao reg: RGS7-Galphao binding modulators, primary screen, biochemical, multiplexed bead flow cytometry | 0.35% of 220,000 active | binding response (% of control), % at 10 µM | AID 1439, 2008 | actives lie on both sides; in the data active = binding response below about 49% or above about 150%; inconclusive = no clear call, values can overlap the other calls; inactive = in between;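 note: fluorescent Galphao held in activated GDP-AlF4 state binding bead-coupled RGS7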
Target sequence (P09471 whole entry, looked up): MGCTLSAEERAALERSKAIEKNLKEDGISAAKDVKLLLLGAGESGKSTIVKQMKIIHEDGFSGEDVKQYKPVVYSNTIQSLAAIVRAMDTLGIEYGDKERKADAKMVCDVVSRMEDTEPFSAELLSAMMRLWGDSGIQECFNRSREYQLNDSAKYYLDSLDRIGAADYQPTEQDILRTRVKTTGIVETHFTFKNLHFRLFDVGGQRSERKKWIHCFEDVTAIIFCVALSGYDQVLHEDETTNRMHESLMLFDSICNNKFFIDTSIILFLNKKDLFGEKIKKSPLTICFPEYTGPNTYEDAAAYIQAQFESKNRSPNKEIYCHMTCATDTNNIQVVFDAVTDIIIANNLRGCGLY
RGS16-Gao HTS: modulators of RGS16 binding to Galphao, primary screen, biochemical, human proteins, multiplexed bead flow cytometry | Regulator of G-protein signaling 16 (Homo sapiens) + Guanine nucleotide-binding protein … | binding response (% of control), % at 10 µM | bead-based flow cytometry RGS16-Galphao binding, fluorescence; actives lie on both sides | 0.38% of 220,000 active | AID 1441, 2008;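 note: Galphao activated by GDP with aluminum fluoride before binding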
Target sequence (O15492 whole entry, looked up): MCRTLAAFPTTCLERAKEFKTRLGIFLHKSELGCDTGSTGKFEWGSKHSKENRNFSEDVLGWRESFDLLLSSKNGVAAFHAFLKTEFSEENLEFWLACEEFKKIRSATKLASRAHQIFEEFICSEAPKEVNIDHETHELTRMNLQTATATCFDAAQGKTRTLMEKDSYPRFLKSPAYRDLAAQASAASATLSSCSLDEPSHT
Target sequence (P09471 whole entry, looked up): as the sequence (P09471 whole entry, looked up) above
RGS4-Gao reg: modulators of RGS4 binding to Galphao, primary screen, biochemical, multiplexed bead flow cytometry. Guanine nucleotide-binding protein G(o) subunit alpha (Homo sapiens), P09471. actives lie on both sides. binding response (% of control), % at 10 µM. 0.33% of 220,000 active; in the data active = binding response below about 49% or above about 150%; inactive = in between;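 note: fluorescent Galphao activated with aluminum fluoride binding bead-coupled RGS4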
Avidin bead fluor: green autofluorescence of compounds with avidin beads – biophysical, 488/530 nm, flow cytometry, artefact control, profiling panel. compound fluorescence 488/530 nm; active compounds read high. fluorescence (KMESF) at 10 µM. 0.38% of 220,000 active; in the data active = fluorescence above about 47
RGS8-Gao: RGS8-Galphao binding modulators, primary screen, biochemical, multiplexed bead flow cytometry; Guanine nucleotide-binding protein G(o) subunit alpha (Homo sapiens), P09471; actives lie on both sides; response (percent of control binding), % at 10 µM; 0.34% of 220,000 active; in the data active = response below about 60% or above about 140%; inactive = in between;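 note: Galphao activated as the GDP aluminium fluoride complex binding bead-coupled RGS8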
GSH fluor: compound fluorescence on glutathione beads, profiling panel, artefact control, biophysical, 488/530 nm, flow cytometry | GSH beads flow cytometry, compound fluorescence 488/530 nm; active compounds read high | fluorescence (KMESF) at 10 µM | 0.25% of 190,000 active | AID 1776, 2009; in the data active = fluorescence above about 89;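 note: glutathione beads carrying GST-tagged Bcl family fusion proteins plus one bare bead set; values are compound well signal with DMSO vehicle wells as background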
RGS4-Gao HTS: modulators of RGS–Galpha-o binding, primary screen, biochemical, multiplexed beads, flow cytometry, RGS4/7/8/16/19; shares compounds with RGS16-Gao HTS; multiplexed bead flow cytometry; RGS4–Galpha-o binding response, % at 10 µM; 99% of 1,600 active;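 note: fluorescently labeled Galpha-o bound to GDP with aluminium fluoride binding biotinylated RGS beads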
Biotin-avidin: disruption of biotin probe capture by avidin, counter-screen for RGS protein interaction modulators, biochemical, flow cytometry, bead-based | shares compounds with RGS16-Gao HTS | streptavidin beads, fluorescein-biotin binding | inhibition, % at 10 µM | 1,700 tested, under 10 active;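 active = inhibition above 50%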;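 note: median green fluorescence of gated singlet beads compared with DMSO control wells; 0% = DMSO wells and 100% = complete loss of bead fluorescence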
RGS8-Gao confirm: RGS8-Galphao binding modulators, confirmation, biochemical, multiplexed bead flow cytometry, single concentration | shares compounds with RGS16-Gao HTS | bead-based flow cytometry RGS8-Galphao binding, fluorescence; actives lie on both sides | binding response (% of control), % at 10 µM | 3% of 1,700 active; in the data active = binding response below about 72% or above about 130%; inactive = in between;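 note: Galphao activated as GDP AlF4 complex before binding bead RGS8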
RGS7-Gao confirm: RGS7-Galphao binding modulators, confirmation, biochemical, multiplexed bead flow cytometry, single concentration | response (percent of control binding), % at 10 µM | 7.8% of 1,700 active | bead-based flow cytometry RGS7-Galphao binding; actives lie on both sides | shares compounds with RGS16-Gao HTS | AID 1837, 2009; in the data active = response below about 75% or above about 130%; inactive = in between;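 note: fluorescent Galphao activated with GDP and aluminum fluoride binding bead-coupled RGS7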
RGS16-Gao conf: modulators of RGS16-Galphao protein binding, confirmation, biochemical, single concentration, multiplexed bead flow cytometry | shares compounds with RGS16-Gao HTS | bead-based flow cytometry; actives lie on both sides | response (% of control binding), % at 10 µM | 4% of 1,700 active | AID 1838, 2009; in the data active = response below about 74% or above about 130%; inactive = in between;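 note: Galphao activated as the GDP aluminium fluoride complex binding bead-coupled RGS16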
RGS4-Gao confirm: modulators of RGS4-Galphao protein binding, confirmation, biochemical, single concentration, multiplexed bead flow cytometry. shares compounds with RGS16-Gao HTS. actives lie on both sides. binding response (% of control), % at 10 µM. 4% of 1,700 active; in the data active = binding response below about 74% or above about 130%; inactive = in between
RGS19-Gao single: regulators of RGS19-Galphao binding, confirmation, biochemical, single point, multiplexed bead flow cytometry; shares compounds with RGS16-Gao HTS; 5% of 1,700 active; bead-based flow cytometry RGS19-Galphao binding; actives lie on both sides; response (percent of control binding), % at 10 µM; in the data active = response below about 50% or above about 160%; inactive = in between;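 note: 100% = no compound control and 0% = blank background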
* marks the source's active call; other numbers are inactive results; u = inconclusive; x = not tested or not shown; [ ] = dose if it differs, or a comment. Unless noted, the rule behind the calls is not given here.

SMILES | RGS7-Gao reg | RGS16-Gao HTS | RGS4-Gao reg | Avidin bead fluor | RGS8-Gao | GSH fluor | RGS4-Gao HTS | Biotin-avidin | RGS8-Gao confirm | RGS7-Gao confirm | RGS16-Gao conf | RGS4-Gao confirm | RGS19-Gao single
CCNC(=O)c1ccccc1NC(=O)c1cccc(S(=O)(=O)N2CCOCC2)c1 | -3.6* | -4.5* | -14.3* | -3 | 6.6* | 22 | x | 0.1 | 102.0 | 104.0 | 102.5 | 101.2 | 100.8
O=c1[nH]c2ccc(NC(=S)Nc3ccc(F)cc3)cc2[nH]1 | u | 101.6 | 107.3 | 7 | 106.3 | x | x | x | x | x | x | x | x
Clc1ccccc1Nc1c2c(nc3ncnn13)CCC2 | 97.2 | 101.9 | 98.1 | 15 | 100.6 | 33 | x | x | x | x | x | x | x
COc1ccc(OCC(=O)Nc2ccccc2OC)cc1 | 110.6 | 422.1 | 116.3 | 5 | 153.1*[activator] | 5 | 116.3* | -1.2 | 110.2 | 117.4 | 110.4 | 111.0 | 104.6
O=[N+]([O-])c1ccc(Sc2ccccc2)nc1 | 98.0 | 106.0 | 100.2 | 5 | 103.0 | 13 | x | x | x | x | x | x | x
CC/C(=N/NC(=O)c1ccccc1)c1ccc(OCCN2CCOCC2)cc1 | 189.7*[activator] | 229.3 | 206.9*[activator] | 2 | 188.7*[activator] | 11 | x | 1.1 | 100.5 | 98.2 | 99.0 | 99.2 | 109.8
Nc1cc2ccncc2c2ccccc12 | u | 166.2 | 113.2 | 1 | 101.0 | x | x | x | x | x | x | x | x
Nc1nc(SCC(=O)Nc2cc(C(F)(F)F)ccc2N2CCOCC2)n[nH]1 | 24.1* | 16.1* | 29.1* | 1 | 18.4* | 15 | x | 1.0 | 102.6 | 104.0 | 101.6 | 99.1 | 98.7
CCN1CCN(C(=S)c2ccc(OCC(=O)N3CCOCC3)cc2)CC1 | 8.8* | 5.2* | 8.1* | -2 | 17.1* | 20 | x | 0.1 | 107.5 | 100.1 | 109.6 | 102.4 | 131.7
Cc1cc(N)nc(C)c1C#N | 98.4 | 100.5 | 99.7 | 10 | 100.1 | 20 | x | x | x | x | x | x | x
C#CCOCCOCCOCCNc1nc(N2CCN(C(=O)[C@H]([C@@H](C)CC)n3cc([C@@H](N)CO)nn3)CC2)nc(N2CCN(C(=O)[C@H]([C@@H](C)CC)n3cc([C@@H](N)Cc4ccc(O)cc4)nn3)CC2)n1 | 18.1* | 18.0* | 21.6* | 0 | 41.4* | 18 | x | 0.2 | 99.6 | 101.5 | 98.5 | 99.2 | 88.4
Cc1ccc(N2C(=O)C3CCC(C)(C2=O)C3(C)C)cc1 (configuration not stated) | u | 100.4 | 98.5 | 4 | 100.0 | x | x | x | x | x | x | x | x
COc1cccc(CCc2nnc(CCC(=O)NC(C)c3c(C)nn(C)c3C)o2)c1 (configuration not stated) | 107.4 | 112.7 | 101.7 | 11 | 106.1 | 18 | x | x | x | x | x | x | x
CCc1nnc(NC(=O)CC(=O)Nc2ccccc2C(=O)O)s1 | x | x | x | x | x | 45 | x | -0.3 | 97.7 | 97.8 | 100.0 | 98.6 | 87.7
CCOCCCNC(=O)c1ccccc1OC1CCN(S(C)(=O)=O)CC1 | 100.1 | 108.4 | 99.0 | 10 | 103.5 | 18 | x | x | x | x | x | x | x
O=C(CSC1CC(=O)N(c2ccc(C(=O)O)cc2)C1=O)Nc1ccc(Cl)cc1 (configuration not stated) | 241.4*[activator] | 109.5 | 123.5 | 117* | 99.3 | 31 | 123.5* | -1.1 | 105.0 | 96.4 | 104.1 | 102.7 | 113.8
Cc1oc(-c2ccc(Cl)cc2)nc1CSCC(=O)NCCCN1CCOCC1 | 164.0*[activator] | 227.9*[activator] | 187.1*[activator] | 18 | 111.5 | 5 | x | -0.3 | 102.1 | 101.4 | 105.2 | 102.0 | 104.8
CCS(=O)(=O)c1cc([N+](=O)[O-])c(Sc2ccccc2NC(C)=O)s1 | u | 9.3* | 17.2* | 0 | 20.7* | x | x | 1.2 | 63.2* | 81.7 | 57.6* | 86.0 | 10.3*
COc1ccccc1NC(=O)NCCC1=CCCCC1 | 99.6 | 99.8 | 98.0 | 3 | 101.2 | 10 | x | x | x | x | x | x | x
CC(=O)Nc1cccc(OCC(=O)Nc2ccccc2)c1 | 104.0 | 101.5 | 105.6 | 20 | 103.7 | 37 | x | x | x | x | x | x | x
CCOC(=O)C(=O)Nc1ccccc1C(N)=O | x | x | x | x | x | 47 | x | -0.4 | 104.6 | 107.6 | 103.0 | 108.2 | 55.8
Nc1ccc(C(CC(=O)O)n2cccc2)cc1 (configuration not stated) | 38.9* | 95.7 | 82.6 | 13 | 72.5 | 7 | 82.6* | -1.3 | 97.2 | 80.1 | 89.8 | 89.3 | 65.6
Cc1[nH]n(-c2ccccc2)c(=S)c1C=NCCCN=Cc1c(C)[nH]n(-c2ccccc2)c1=S | 94.7 | -0.3* | 92.0 | 0 | 52.1* | 10 | 92.0* | 0.5 | 84.0 | 113.1 | 74.2* | 97.8 | 47.0*
COc1cccc(N2CCN(CC(=O)NCc3cccs3)CC2)c1 | x | x | x | x | x | 18 | x | 0.1 | 101.6 | 99.5 | 100.4 | 99.5 | 99.5
Cc1ccc(Nc2nc(N)nc(CN3CCN(Cc4ccc5c(c4)OCO5)CC3)n2)cc1Cl | 45.3* | -169.9 | -9.2* | 7 | 75.1 | 20 | x | 0.6 | 101.2 | 99.2 | 100.7 | 102.4 | 103.3
O=C(Nc1ccccc1)Nc1nccs1 | 97.4 | 101.2 | 97.9 | 34 | 103.1 | 14 | x | x | x | x | x | x | x

Assay outcomes deposited in PubChem BioAssay by NMMLSC.
